Laboratory results published in PubChem BioAssay (NCI).
About 83,000 compounds went through this panel and 20% of them were active in at least one assay; those are over-represented in the sample as a whole.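 Method: cells in 96-well plates; compound added at one concentration; 48 h incubation; percent growth measured; values under 10 scored active.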 A number with no mark means an inactive call. Active and inactive are the calls of the source.

Legend:
Test in all cases: NCI-60 one-dose screen, 48 h (100 = growth as untreated, 0 = no growth, -100 = all killed)
Conditions in all cases: 10 µM unless noted
[1] = system: SK-MEL-2 melanoma
[2] = system: EKVX NSCLC
[3] = system: SN12C renal
[4] = system: UO-31 renal
[5] = system: TK-10 renal
[6] = system: ACHN renal
[7] = system: CAKI-1 renal
[8] = system: A498 renal
[9] = system: CCRF-CEM leukemia
[10] = system: MOLT-4 leukemia
[11] = system: SR leukemia
[12] = system: RPMI-8226 leukemia
[13] = system: OVCAR-8 ovarian
[14] = system: OVCAR-5 ovarian
[15] = system: OVCAR-4 ovarian
[16] = system: SK-OV-3 ovarian
[17] = system: IGROV1 ovarian
[18] = system: HS 578T breast
[19] = system: NCI/ADR-RES ovarian
[20] = system: OVCAR-3 ovarian

Row | Compound | growth [1] | growth [2] | growth [3] | growth [4] | growth [5] | growth [6] | growth [7] | growth [8] | growth [9] | growth [10] | growth [11] | growth [12] | growth [13] | growth [14] | growth [15] | growth [16] | growth [17] | growth [18] | growth [19] | growth [20]
1 | CC1(C)NCCC[C@]2(C)[C@H]3CC[C@H]4[C@H]5[C@H](C(=O)/C=C/c6cccnc6)CCC[C@]5(CO)CC[C@@]4(C)[C@]3(C)CC[C@@H]12 | 96.9% | 79.2% | 58.5% | 57.8% | 106% | 80.4% | 47.8% | 93.9% | 36% | 7.39% (active) | -24.6% (active) | 13.1% | 55.5% | 74.8% | 75.3% | 108% | 26.6% | 74.4% | 82.4% | 
2 | O=C1c2ccccc2C(=O)C1c1ccc(Br)cc1 | 106% | 95.6% | 95.3% | 82.6% | 125% | 97.1% | 82.8% | 85.5% | 75.6% | 101% | 97.3% | 82.9% | 102% | 107% | 98.8% | 111% |  | 99.3% | 91.9% | 116%
3 | CN1CCN(CCOc2ccc(-c3cnc4c(-c5cccc(F)c5F)cnn4c3)cc2)CC1 | 99.9% | 78.6% | 90.3% | 80.8% | -64.2% (active) | -22.7% (active) | -8.23% (active) | 95.4% | -13.3% (active) | 80.5% | -1.72% (active) | -30.5% (active) | 4.29% (active) | 116% | -49.8% (active) | 108% | 81.7% | 103% | 8.9% (active) | 
4 | O=P(O)(O)OCC1OC(n2cnc3c(NCc4ccco4)ncnc32)C(O)C1O (centres undefined) | 89.2% | 48.6% | 12.1% | -6.51% (active) | 60.9% | 4.1% (active) | -42.3% (active) | 7.68% (active) | -31.5% (active) | 16% | 27.1% | -23.6% (active) | 9.63% (active) | 45.3% | 15.7% | 1.95% (active) | -36.4% (active) | 32.5% | 19.5% | 
5 | CSC(SC)=C(C#N)c1nc2ccccc2s1 | 40% | 74.2% | 34.9% | 51.8% | 112% | 62.4% | 55.8% | 49.9% | 24.7% | 63.6% | 81.2% | 25% | 70.2% | 72.5% | 68.1% | 19.6% |  | 77.1% | 76.7% | 70%
6 | CCN(CC)CCCN1C(=O)c2c(c(C)c3c(oc4ccc(O)cc43)c2C)C1=O | 94.7% | 101% | 63.4% | 63.7% | -27.4% (active) | 25.9% | 82.4% | 94.8% | -19.7% (active) | 83.2% | 19.1% | -15.7% (active) | -31.8% (active) | 103% | -35.5% (active) | 109% | 75.2% | 81.2% | -62.9% (active) | 
7 | C=CN(C(=O)N1CCN(c2cc3c(cc2F)c(=O)c(C(=O)O)cn3C2CC2)CC1)c1nc(-c2ccc(OC)cc2)cs1 | 18.4% | 23.7% | 11.3% | 15.5% | 42.8% | 23.6% | 17.3% | 8.44% (active) | 8.17% (active) | 18% | 20.4% | -6.11% (active) | 14.3% | 33.8% | 35.3% | 17.6% |  | 20.3% | 37.6% | 13.7%
8 | Cc1nn(-c2cc(NC3CCC(O)CC3)c3c(=O)[nH]c(CCC(F)(F)F)cc3c2)c2c1C(=O)CC(C)(C)C2 (centres undefined) | 60.3% | 54% | 46.2% | 39% | 61.7% | 31.5% | 47.4% | 12.4% | 66.6% | 40.8% | 25.9% | 40.7% | 52.1% | 85.3% | 66.8% | 36.3% |  | 34.4% | 72% | 70%
9 | C=CC(=O)Nc1ccc(Oc2nccc(Nc3nnc(-c4ccc(C)cc4)s3)n2)cc1 | 79.4% | 103% | 84% | 55.7% | 135% | 68.5% | 41.1% | 83.3% | 50.5% | 68.6% | 36.2% | 61.8% | 81.4% | 105% | 99% |  | 62.5% | 67.4% |  | 43%
10 | Cc1[nH]c(C2CC(c3ccc(C(F)(F)F)c(F)c3)=NN2c2ccccc2)c(C)c1C(=O)NCC(F)(F)F (centres undefined) | 104% | 69.3% | 90.7% | 58.8% | 151% | 95.8% | 59% | 48.2% | 79.4% | 58.3% | 81.6% | 70.7% | 87.8% | 94.8% | 92.5% | 85.6% | 67.3% | 87% | 89.7% | 
11 | Nc1nc(N)c(N=Nc2ccccc2)c(-c2ccccc2)n1 | 85.3% | 51.3% | 56% | 36% | 55.1% | 60.4% | 45.3% | 31% | 52.6% | 46.6% | 38.7% | 62.5% | 77.5% | 56.9% | 66.4% | 50.6% |  | 3.4% (active) | 75.1% | 67.2%
12 | C[n+]1ccc(CCc2c[nH]c3ccccc23)cc1 | 81.7% | 53.9% | 93.7% | 76.7% | 81.2% | 90.9% | 92.6% | 71.9% | 101% | 90.5% | 83.8% | 94% | 107% | 86.5% | 99.4% | 77.3% | 87.7% | 104% | 105% | 
13 | Cc1nc2ccccc2c(/C=C/c2ccccc2)c1C(=O)/C=C/c1ccccc1 | 27% | 45.9% | 23.4% | 35.8% | 31% | 17.4% | 34.7% | 74% | 6.85% (active) | 10.8% | 12.3% | 8.21% (active) | 10.4% | 6.51% (active) | 38.5% | 68.1% |  | 41.9% | 7.26% (active) | 3.37% (active)
14 | COc1ccc(-c2nc(-c3cn(C)c4ncccc34)cs2)cc1 | 1.08% [100 µM] (active) | -26.4% [100 µM] (active) | 14.1% [100 µM] | 14.4% [100 µM] | -21.3% [100 µM] (active) | 8.63% [100 µM] (active) | 0.0611% [100 µM] (active) | 24.1% [100 µM] | 2.08% [100 µM] (active) | 2.81% [100 µM] (active) | 12.2% [100 µM] | -28.1% [100 µM] (active) | 11.5% [100 µM] | 28% [100 µM] | 1.57% [100 µM] (active) | -3.58% [100 µM] (active) |  | 38.8% [100 µM] | 3.69% [100 µM] (active) | 17.9% [100 µM]
15 | O=C(O)c1cn(C2CC2)c2cc(N3CCN(C(=O)Nc4nc(-c5ccc(Br)cc5)cs4)CC3)c(F)cc2c1=O | -17% (active) | 24.5% | 6.36% (active) | 14% | 34.9% | 17% | 42.4% | -7.91% (active) | 6.67% (active) | 8.35% (active) | 21.5% | -9.26% (active) | 10% | 32.5% | 26.6% | 0.843% (active) |  | 3.4% (active) | 69.4% | 8.58% (active)
